# Measurements as given in article PMC4336329 (PLoS ONE, 2015).
# Screen size: about 310,000 compounds; about 14,000 (4.5%) showed an effect of 50% or more. Effects have a minus sign here. For the sample, strong results were picked, then their nearest neighbours and some compounds at random.
# Target: human ether-à-go-go-related gene (hERG) potassium channel (human, UniProt Q12809)
# Assay: primary screen, population patch clamp on CHO cells stably expressing hERG; higher = less effect of the substance
# 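Also: peak tail current of the secondary pulse compared with the same well before compound.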
# Sequence of human ether-à-go-go-related gene (hERG) potassium channel (Q12809 whole entry, looked up): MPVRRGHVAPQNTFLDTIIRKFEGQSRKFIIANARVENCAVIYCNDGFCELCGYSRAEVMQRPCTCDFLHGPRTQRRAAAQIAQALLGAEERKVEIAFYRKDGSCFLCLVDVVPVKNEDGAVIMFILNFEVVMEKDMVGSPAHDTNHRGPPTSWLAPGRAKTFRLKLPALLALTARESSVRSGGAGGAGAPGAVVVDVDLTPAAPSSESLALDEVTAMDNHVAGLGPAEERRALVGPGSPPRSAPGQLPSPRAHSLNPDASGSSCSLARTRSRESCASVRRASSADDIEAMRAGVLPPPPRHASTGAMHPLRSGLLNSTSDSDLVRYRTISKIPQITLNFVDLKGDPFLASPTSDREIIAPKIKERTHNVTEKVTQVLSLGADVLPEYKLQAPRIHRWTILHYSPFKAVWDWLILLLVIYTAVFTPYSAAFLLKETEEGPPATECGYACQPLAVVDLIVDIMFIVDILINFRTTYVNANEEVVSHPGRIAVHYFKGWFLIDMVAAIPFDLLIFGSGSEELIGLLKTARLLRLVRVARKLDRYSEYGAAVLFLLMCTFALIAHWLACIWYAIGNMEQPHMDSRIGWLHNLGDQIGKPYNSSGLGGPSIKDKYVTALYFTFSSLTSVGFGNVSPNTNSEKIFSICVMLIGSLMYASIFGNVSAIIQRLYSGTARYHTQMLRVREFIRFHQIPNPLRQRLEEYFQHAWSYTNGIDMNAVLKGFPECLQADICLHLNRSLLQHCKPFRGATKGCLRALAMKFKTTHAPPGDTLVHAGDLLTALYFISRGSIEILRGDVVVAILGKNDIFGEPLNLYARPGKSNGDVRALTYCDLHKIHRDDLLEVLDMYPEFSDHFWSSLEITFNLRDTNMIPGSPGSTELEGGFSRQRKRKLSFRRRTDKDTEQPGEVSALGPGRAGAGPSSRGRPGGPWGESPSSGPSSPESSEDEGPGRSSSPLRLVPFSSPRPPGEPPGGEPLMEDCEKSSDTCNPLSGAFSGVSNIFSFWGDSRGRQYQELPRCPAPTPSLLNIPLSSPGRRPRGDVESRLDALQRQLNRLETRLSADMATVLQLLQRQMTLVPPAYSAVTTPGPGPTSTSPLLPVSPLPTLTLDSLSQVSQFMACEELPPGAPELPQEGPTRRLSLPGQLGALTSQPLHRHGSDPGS
row,SMILES,"hERG current change (%, negative = inhibition) at 10uM"
1,O=c1cc(N2CCN(Cc3ccccc3)CC2)c(-c2ccccc2)n[nH]1,-1.87%
2,O=C(O)CCN1CCc2ccccc21,9.02%
3,Cc1ccc(S(=O)(=O)NCC(c2ccc3c(c2)OCO3)N2CCOCC2)cc1 (centres unmarked),-8.63%
4,COc1cccc(C(=O)NCc2cccnc2)c1,1.54%
5,CN(C)CCNc1nc2c(c(=O)[nH]c(=O)n2C)n1CC(O)COc1ccc(Cl)cc1 (centres unmarked),-20%
6,C/C(=N/Nc1ccc(F)cc1)c1ccc(Cl)s1,8.69%
7,CCOc1cc(/C=C2\NC(=S)N(C)C2=O)ccc1OCc1ccc(C(=O)O)cc1,14.6%
8,O=C(c1nc2ccccn2c1CNCCCn1cccn1)N1CCCC1,-12.1%
9,O=C(CSc1ccccc1F)Nc1ccc(N2CCOCC2)cc1,3.82%
10,Cc1cccc(OCC(=O)Nc2ccccc2N2CCCCC2)c1C,-21.9%
11,COC(=O)C(C)Sc1nc2c(c(=O)n1-c1ccccc1)SCC2 (centres unmarked),-6.49%
12,COc1ccc(OC)c(CN2CCN(C(=O)c3ccco3)CC2)c1.O=C(O)C(=O)O,0.201%
13,COc1ccc(NC(=O)c2c(NC(=O)CNCc3ccco3)sc3c2CCC3)cc1,17.8%
14,COc1ccc(S(=O)(=O)N2CCN(Cc3cccc(OC)c3)CC2)cc1,-28.6%
15,Cc1ccc(C(=O)O)cc1NC(=S)NCCc1ccccc1,0.261%
16,O=C(N/N=C1\C(=O)c2cccc3cccc1c23)c1ccc(O)cc1,8.35%
17,CSCCC(NS(=O)(=O)c1cc(C(=O)O)ccc1Cl)C(=O)O (centres unmarked),45%
18,CCSc1nnc(-c2cccnc2)n1Cc1ccco1,-7.73%
19,O=C(N1CCOCC1)N1CCC(c2nc(-c3ccc(S(=O)(=O)N4CCOCC4)cc3)no2)CC1,-2.07%
20,O=C(Nc1cc(S(=O)(=O)N2CCCCC2)ccc1Cl)c1ccc(F)cc1,-8.99%
21,CCC/C(=N\NC(=O)c1ccc(CSc2nncn2C)cc1)c1ccccc1,-8.28%
22,CN(Cc1ccccc1)C(=O)C1CCN(S(C)(=O)=O)CC1,16.1%
23,Cc1nc(-c2ccccc2)sc1C(=O)CSc1ccc(F)cc1,-7.92%

row,SMILES,"hERG current change (%, negative = inhibition) at 10uM"
1,CC(=O)Nc1ccc(CN2CCC(Oc3ccc(C(=O)N4CCCC4)cc3)CC2)cc1,-21.3%
2,CCCCc1c(O)nc(SCC(=O)NCCc2ccc(OC)c(OC)c2)[nH]c1=O,-0.0252%
3,CCOc1ccc(N2CC(C(=O)Nc3ccc(F)cc3F)CC2=O)cc1 (centres unmarked),-3.45%
4,Cc1ccccc1CNC(=O)C1CCCN(c2nnc(C)c3c(C)n(-c4ccccc4)nc23)C1 (centres unmarked),-5.38%
5,COc1ccccc1OCC(=O)Nc1cccc(S(=O)(=O)NC2=NCCCCC2)c1,-4.65%
6,CCCCCN(C(=O)CCC(=O)OCc1ccccc1Cl)c1c(N)n(CCCC)c(=O)[nH]c1=O,-49.8%
7,O=C(c1cc(COc2ccc(F)cc2F)on1)N1CCSCC1,-11.7%
8,CCc1nc(Nc2ccccc2F)c2oc3ccccc3c2n1.Cl,6.04%
9,CCOc1ccc(S(=O)(=O)N(CC(=O)NCc2cccnc2)c2ccc(C)cc2)cc1,-66.9%
10,O=C(N/N=C\c1cccc(F)c1)c1ccc(Cn2cc(Br)c([N+](=O)[O-])n2)o1,-33.9%
11,CCCCN(CCCNC(=O)c1ccc2nc(N3CCOCC3)sc2c1)Cc1ccccc1,-62%
12,Cc1ccc(S(=O)(=O)N2c3ccccc3OCC2c2ccccc2)cc1 (centres unmarked),23%
13,Cc1cc(N2CCN(C)CC2)nc2ccc(NC(=O)c3ccc(Br)o3)cc12,-77.4%
14,O=C(CN1CCN(Cc2ccc(Cl)cc2)CC1)N/N=C/c1cccs1,-67.2%
15,Cc1cc(C)c2sc(N(CCN(C)C)C(=O)c3cc(Cl)sc3Cl)nc2c1.Cl,9.32%
16,CCN(CC)CC(=O)n1c2c(c3ccccc31)CCCC2,-34.2%
17,C=CCn1c(SCC(=O)N2CCc3ccccc3C2)nc2ccccc2c1=O,-61.5%
18,O=C(NCc1ccncc1)C1CCCN(S(=O)(=O)c2ccc(Br)cc2)C1 (centres unmarked),-77.5%
19,C=CCc1c(C)nc(SC(C)C)[nH]c1=O,-2.85%
20,CCOc1ccc(-c2cn[nH]c2N)cc1,-5.03%
21,CCn1c(SCc2nc(-c3ccc(Cl)cc3)no2)nnc1-c1ccco1,-62%
22,Cc1csc(NC(=O)c2ccc(C)c([N+](=O)[O-])c2)n1,-41.6%
23,C=CCn1c(SCC(=O)N2CCOCC2)nc2ccccc2c1=O,-28.4%

row,SMILES,"hERG current change (%, negative = inhibition) at 10uM"
1,CCc1ccc(CN2CCSCC2)cc1,7.39%
2,CCOc1ccc(C(=O)NCC(=O)N2CCN(c3ccc(C(F)(F)F)cn3)CC2)cc1,-7.32%
3,CC(=O)n1cc(N(C(=O)CCl)c2ccc([N+](=O)[O-])cc2)c2ccccc21,-57.1%
4,COc1ccc(C2=NN(C(=O)CN3CCCCC3)C(c3ccc(OC)cc3)C2)cc1 (centres unmarked),-40.1%
5,O=C1CC(c2cccnc2)=NN1c1ccc(Cl)cc1Cl,12.1%
6,COC(=O)c1ccc(C(=O)OC)c(NS(C)(=O)=O)c1,-1.73%
7,COc1c(Cl)cc(Cl)cc1C(=O)Nc1ccc(NC(=O)c2cccs2)cc1,13.2%
8,CCOC(=O)C1(CC2CCCCO2)CCN(C(=O)Nc2ccc3c(c2)OCO3)CC1 (centres unmarked),15.9%
9,COC(=O)[C@@H](NC(=O)NCc1ccco1)C(C)C,2.75%
10,CCN1CCN(C(=O)c2ccc(OCC(=O)Nc3ccc(F)cc3)c(OC)c2)CC1,-14.9%
11,Cc1ccc(Cc2c(C)nc3nc(SCC(=O)NCCCN4CCCCCC4)nn3c2C)cc1,-54.8%
12,Cc1ccc(NC(=O)C2CC2c2ccccc2)cc1 (centres unmarked),2.96%
13,Cc1ccc(SCCC(=O)NCc2ccncc2)cc1,-61.9%
14,CN(C)CCCN(C(=O)/C=C/c1cccs1)c1nc2ccc(F)cc2s1.Cl,-41%
15,Cc1nn(-c2ccccc2)c(C)c1NC(=O)COC(=O)c1cccc(OC(F)F)c1,-38.1%
16,COc1ccc(-c2ccc(Nc3ccc(S(=O)(=O)N4CCCC4)cc3)nn2)cc1OC,6.55%
17,C=CCN1C(=O)/C(=C\c2cccc(OC(=O)c3ccco3)c2)SC1=S,2.37%
18,Cc1c(CNCCCc2ccccc2)c(C(=O)O)c(C)n1Cc1ccccc1,4.03%
19,CCOC(=O)C1(CCOc2ccccc2)CCN(Cc2ccc3c(c2)OCCO3)CC1,-73.3%
20,CNP(=O)(Oc1ccccc1)OC12CC3CC(CC(C3)C1)C2 (centres unmarked),-2.75%
21,Cc1[nH]c(=O)[nH]c(=O)c1S(=O)(=O)Nc1ccc(F)cc1Cl,17.1%
22,Cc1ccc(N)c(C(=O)CCCCC(=O)O)c1,7.01%
23,COC(=O)c1ccc(OC)c(-c2c(OC)cc(OC)cc2OC)c1,-1.49%

row,SMILES,"hERG current change (%, negative = inhibition) at 10uM"
1,CC(OC(=O)c1ccc(S(=O)(=O)NCc2ccco2)cc1)C(=O)Nc1ccc(Cl)cn1 (centres unmarked),-39.8%
2,Cc1oc(CC(C)C)cc1C(=O)NCCCC(=O)O,13.6%
3,O=C(C1=C[C@@H](c2ccc(Br)cc2)C[C@@H](OCCCCO)O1)N1CCN(Cc2ccccc2)CC1,-91.7%
4,Cc1onc(-c2c(Cl)cccc2Cl)c1C(=O)O/N=C(\C#N)c1c(Cl)cccc1Cl,9.4%
5,O=C(/C=C/c1nc2ccccc2s1)N1CCCCCC1,-0.709%
6,Cc1nn2c(COc3ccc(NC(=O)c4ccccc4)cc3)nnc2c2ccccc12,4.38%
7,Cc1onc(-c2ccccc2)c1C(=O)N1CCN(Cc2ccc3c(c2)OCO3)CC1.Cl,17.5%
8,Cc1ccc(S(=O)(=O)N(C)C)cc1NC(=O)C(C)Sc1ccccc1 (centres unmarked),-6.74%
9,Cc1ccc(C(=O)CCC(=O)Nc2ccccc2C)cc1C,15%
10,COC(=O)c1ccccc1NC(=S)NC(NC(=O)COc1ccccc1)C(Cl)(Cl)Cl (centres unmarked),7.66%
11,COc1ccccc1OCC(=O)N1CCCC(N2CCN(c3ccc(F)cc3)CC2)C1 (centres unmarked),-52.9%
12,COc1ccc([C@@H]2CC=C(C(=O)O)CN2S(=O)(=O)c2ccc(Cl)cc2)cc1,7.54%
13,CCOc1ccc(-n2c(SCC(=O)Nc3nccs3)nnc2-c2ccoc2C)cc1,-56.1%
14,COc1ccc(Nc2c3ccccc3nc3ccccc23)cc1,-69.6%
15,CCC/C(O)=C1\C(=O)CC(c2ccccc2)CC1=NCCc1c(C)[nH]c2ccccc12 (centres unmarked),-39.3%
16,COc1ccc(CCNC(=O)c2ccc(-c3ccc([N+](=O)[O-])cc3Cl)o2)cc1,4.64%
17,Cc1ccc(CSC2=Nc3ccccc3C3=NC(CC(=O)NCc4ccco4)C(=O)N23)cc1 (centres unmarked),-51.8%
18,CC(c1ccco1)N(C(=O)COc1ccc(Cl)cc1)c1ccccn1 (centres unmarked),-12.7%
19,CS(=O)(=O)Cc1ccc(C(=O)N2CCCC2c2cccs2)cc1 (centres unmarked),16.9%
20,Cl.OC(CN1CCN(Cc2ccccc2)CC1)c1ccc(F)cc1 (centres unmarked),-67.9%
21,Cc1ncc2c(c1OC(=O)c1ccccc1)COC(C)(C)OC2,-6.46%
22,Cc1ccc(Cc2c(C)nc3nc(SCC(=O)NCCCN4CCCCC4)nn3c2C)cc1,-42.7%
23,COc1ccc(CN2CCN(Cc3ccccc3)CC2)c(OC)c1,-69.9%
